# Experimental data from PubChem BioAssay (NCATS).
# Several values for one entry are separate records, joined by “and”; a condition that tells them apart may be missing. Equal entries are not always repeated. Records with an inconclusive call do not appear. Values without a mark were called inactive. Activity calls are given as the source filed them. Calls come from the whole dose curve; as a rule, active = well fitted cell-killing curve with a large enough effect; inconclusive = small, poorly fitted or top-dose-only effect; inactive = flat fitted curve, though single readings scatter.
# Assay: Cell Viability - N2a (AID 540); note: nearly all actives have a fitted effect of over 45% in size;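 for activity change, negative = cytotoxicity: plate controls were DMSO alone for no effect and tamoxifen control for full effect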
# Conditions: N2a mouse neuroblastoma cell viability; activity change, negative = cytotoxicity: at 92.2 µM (top of the series)
# Text: NIH Chemical Genomics Center [NCGC]
# NIH Molecular Libraries Screening Centers Network [MLSCN]
# National Institutes of Environmental Health Sciences [NIEHS]
# National Toxicology Program [NTP]
# We have developed a 1536-well cell-based assay for quantitative high throughput screening (qHTS) against a number of cell lines to determine in vitro cytotoxicity of small molecules. This particular assay uses the N2a cell line which is derived from mouse neuroblastoma.
# NCGC Assay Protocol Summary:
# The CellTiter-Glo luminescent cell viability assay (Promega) is a homogeneous method to measure the number of viable cells in culture. The end point readout of this assay is based on quantitation of intracellular ATP, an indicator of metabolic activity, using the luciferase reaction. Luciferase catalyzes the oxidation of beetle Luciferin to oxyluciferin and light in the presence of ATP. The luminescent signal is proportional to amount of ATP present.
# Using the CellTiter-Glo luminescent cell viability assay, the amount of cellular ATP was measured in the N2a cell line with complete culture medium following compound treatment for 40 hours. The assay was performed in opaque white Kalypsys 1536-well plates. In the screen, tamoxifen and doxorubicin were used as positive controls. Library compounds were measured for their ability to cause acute toxicity in the cell line, as reflected by a decrease in intracellular ATP levels, in a concentration-dependent manner. […] AC50 values were determined from concentration-response data modeled with the standard Hill equation.
# qHTS protocol for CellTiter Glo N2a cellular assay
# [Step] [Parameter] [Value] [Description]
# 1. Reagent; 5 uL; 1500 N2a cells/well
# 2. Time; 5 hr; 37 °C incubation
# 4. Controls; 23 nL; Tamoxifen 0.34 uM to 100 uM & Doxorubicin 0.02 nM to 100 uM
# 5. Time; 40 hr; 37 °C incubation
# 6. Reagent; 5 uL; CellTiter Glo reagent
# 7. Time; 20 min; Room Temperature
# 8. Detection; Luminescence; Viewlux plate reader
# Keywords: cell viability, cytotoxicity, N2a cell line, luminescence, NTPHTS, NTPHTS_NCGC, NIEHS, EPA, DSSTox, MLSMR, MLSCN, NIH Roadmap, qHTS, NCGC
# Potency is the fitted concentration of half-maximal effect.
Structure (SMILES),"activity change, negative = cytotoxicity",Potency
CC(=O)[C@H]1CC[C@H]2[C@@H]3CCC4=CC(=O)CC[C@]4(C)[C@H]3CC[C@]12C,-96.5% (active) and -82.2% (active),
O=C(O)c1cc(=O)[nH]c(=O)[nH]1,7.18%,
CC1=NN(c2ccccc2)C(=O)C1,-0.342%,
Cc1noc(NS(=O)(=O)c2ccc(N)cc2)c1C,-3.99%,
Cc1nnc(NS(=O)(=O)c2ccc(N)cc2)s1,-0.134%,
O=C(N[C@H](CO)[C@H](O)c1ccc([N+](=O)[O-])cc1)C(Cl)Cl,-15.7%,
N=C(N)c1ccc(OCCCCCOc2ccc(C(=N)N)cc2)cc1,,15800 nM (active)
NC(N)=NC(N)=NCCc1ccccc1,-109% (active),
Cc1cc(NS(=O)(=O)c2ccc(N)cc2)no1,-1.31%,
C[C@]12C=CC(=O)C=C1CC[C@@H]1[C@@H]2C(=O)C[C@@]2(C)[C@H]1CC[C@]2(O)C(=O)CO,-6.87%,
CC[C@H](C)C(=O)O[C@H]1C[C@@H](C)C=C2C=C[C@H](C)[C@H](CC[C@@H]3C[C@@H](O)CC(=O)O3)[C@H]21,,2000 nM (active)
NNC(=O)c1ccncc1,10.5%,
COc1ccc2cc3[n+](cc2c1OC)CCc1cc2c(cc1-3)OCO2,,1260 nM (active)
CN(C)c1ccc(C(=C2C=CC(=[N+](C)C)C=C2)c2ccc(N(C)C)cc2)cc1,,794 nM (active)
Cc1ccnc2c1NC(=O)c1cccnc1N2C1CC1,11.5%,
Cc1ncc([N+](=O)[O-])n1CCO,-15.5%,
CCc1cc(C(N)=S)ccn1,-17.2%,
CC(=O)Oc1ccccc1C(=O)Nc1ncc([N+](=O)[O-])s1,,25100 nM (active)
